# Source: publication PMC7862700, “An all-to-all approach to the identification of sequence-specific readers for epigenetic DNA modifications on cytosine”
# Experiments:
# Experiment in all cases: DAPPL (digital affinity profiling via proximity ligation, sequencing); 10 mM Tris-HCl pH 7.5, 50 mM NaCl, 1 mM DTT, 4% glycerol, room temperature, 30 min; GST-TFs on glutathione beads, 16-mer random dsDNA library, 0.1% formaldehyde crosslink after washing; high values mean tight binding
# [1] = molecular target: T1, FLI1 (Homo sapiens, UniProt Q01543 1-452); conditions: protein: recombinant; tags: N-terminal GST; dsDNA, one strand shown
# T1 sequence: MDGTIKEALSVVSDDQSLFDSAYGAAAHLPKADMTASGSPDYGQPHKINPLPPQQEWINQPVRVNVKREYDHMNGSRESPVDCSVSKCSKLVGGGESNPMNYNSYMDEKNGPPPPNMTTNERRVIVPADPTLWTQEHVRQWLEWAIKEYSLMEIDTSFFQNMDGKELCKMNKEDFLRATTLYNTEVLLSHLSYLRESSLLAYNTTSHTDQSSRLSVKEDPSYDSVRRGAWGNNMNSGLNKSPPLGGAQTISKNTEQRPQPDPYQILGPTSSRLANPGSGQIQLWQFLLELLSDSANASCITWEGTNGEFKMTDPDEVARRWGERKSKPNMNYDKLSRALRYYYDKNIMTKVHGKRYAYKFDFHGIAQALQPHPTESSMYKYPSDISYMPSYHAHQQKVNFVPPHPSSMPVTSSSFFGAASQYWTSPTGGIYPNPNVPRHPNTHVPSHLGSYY
# Method in brief: (§1)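 A tag-only sample was pooled with DNA-barcoded human transcription factors that had been expressed in yeast as GST fusions and captured on glutathione beads. The pools were incubated for 30 min at room temperature with 200 nmole of a random double-stranded 16-mer DNA library in Tris/NaCl/DTT/glycerol buffer, then washed, crosslinked with 0.1% formaldehyde, proximity-ligated (BsaI/T4 ligase, 1 h, 37 °C), PCR-amplified and sequenced on an Illumina NextSeq500. Binding signal is each hexamer's read frequency for a factor divided by its frequency for the tag-only sample.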
# [2] = molecular target: T2, ELK1 (Homo sapiens, UniProt P19419 1-428); conditions: protein: recombinant; tags: N-terminal GST; dsDNA, one strand shown
# T2 sequence: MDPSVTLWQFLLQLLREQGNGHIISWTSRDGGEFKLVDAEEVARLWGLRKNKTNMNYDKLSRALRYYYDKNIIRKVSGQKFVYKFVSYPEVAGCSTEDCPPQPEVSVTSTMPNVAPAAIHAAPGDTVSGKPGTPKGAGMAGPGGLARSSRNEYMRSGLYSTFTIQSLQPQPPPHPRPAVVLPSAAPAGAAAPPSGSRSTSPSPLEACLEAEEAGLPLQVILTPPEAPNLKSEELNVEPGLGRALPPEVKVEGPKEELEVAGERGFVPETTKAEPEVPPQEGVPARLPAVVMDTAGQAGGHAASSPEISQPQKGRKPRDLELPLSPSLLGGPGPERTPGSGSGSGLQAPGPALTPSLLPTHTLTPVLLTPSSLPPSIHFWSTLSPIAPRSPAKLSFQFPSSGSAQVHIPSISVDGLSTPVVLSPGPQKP
# Method in brief: as §1
# [3] = molecular target: T3, GABPA (Homo sapiens, UniProt Q06546 1-454); conditions: protein: recombinant; tags: N-terminal GST; dsDNA, one strand shown
# T3 sequence: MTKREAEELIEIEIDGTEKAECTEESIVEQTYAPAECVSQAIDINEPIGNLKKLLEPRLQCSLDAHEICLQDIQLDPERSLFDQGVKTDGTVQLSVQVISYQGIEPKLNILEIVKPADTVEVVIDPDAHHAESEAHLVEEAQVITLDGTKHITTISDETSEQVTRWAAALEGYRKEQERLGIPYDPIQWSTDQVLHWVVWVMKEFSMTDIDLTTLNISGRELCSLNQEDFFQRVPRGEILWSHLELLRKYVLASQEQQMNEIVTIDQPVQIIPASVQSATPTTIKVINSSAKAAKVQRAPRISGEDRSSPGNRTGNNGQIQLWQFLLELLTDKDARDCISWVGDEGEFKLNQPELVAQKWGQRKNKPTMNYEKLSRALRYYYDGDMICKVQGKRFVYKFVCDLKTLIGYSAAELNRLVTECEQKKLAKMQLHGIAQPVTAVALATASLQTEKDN
# Method in brief: as §1
# [4] = molecular target: T4, ERG (Homo sapiens, UniProt P11308 1-479); conditions: protein: recombinant; tags: N-terminal GST; dsDNA, one strand shown
# T4 sequence: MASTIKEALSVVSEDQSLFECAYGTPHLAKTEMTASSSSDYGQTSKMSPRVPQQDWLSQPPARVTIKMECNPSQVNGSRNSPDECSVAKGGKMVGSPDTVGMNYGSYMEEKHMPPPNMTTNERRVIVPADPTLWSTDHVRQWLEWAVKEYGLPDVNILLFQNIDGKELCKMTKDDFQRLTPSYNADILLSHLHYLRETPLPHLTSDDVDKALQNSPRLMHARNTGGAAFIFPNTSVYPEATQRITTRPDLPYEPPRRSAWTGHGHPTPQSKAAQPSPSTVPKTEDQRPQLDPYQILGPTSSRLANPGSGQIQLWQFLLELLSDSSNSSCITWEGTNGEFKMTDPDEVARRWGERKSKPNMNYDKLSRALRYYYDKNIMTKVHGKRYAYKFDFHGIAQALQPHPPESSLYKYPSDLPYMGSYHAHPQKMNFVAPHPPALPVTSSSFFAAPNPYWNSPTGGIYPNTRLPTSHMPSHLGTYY
# Method in brief: as §1
# [5] = molecular target: ELF1 (Homo sapiens, UniProt P32519 1-619); conditions: protein: recombinant; tags: N-terminal GST; dsDNA, one strand shown
# Chain of ELF1 (P32519 whole entry): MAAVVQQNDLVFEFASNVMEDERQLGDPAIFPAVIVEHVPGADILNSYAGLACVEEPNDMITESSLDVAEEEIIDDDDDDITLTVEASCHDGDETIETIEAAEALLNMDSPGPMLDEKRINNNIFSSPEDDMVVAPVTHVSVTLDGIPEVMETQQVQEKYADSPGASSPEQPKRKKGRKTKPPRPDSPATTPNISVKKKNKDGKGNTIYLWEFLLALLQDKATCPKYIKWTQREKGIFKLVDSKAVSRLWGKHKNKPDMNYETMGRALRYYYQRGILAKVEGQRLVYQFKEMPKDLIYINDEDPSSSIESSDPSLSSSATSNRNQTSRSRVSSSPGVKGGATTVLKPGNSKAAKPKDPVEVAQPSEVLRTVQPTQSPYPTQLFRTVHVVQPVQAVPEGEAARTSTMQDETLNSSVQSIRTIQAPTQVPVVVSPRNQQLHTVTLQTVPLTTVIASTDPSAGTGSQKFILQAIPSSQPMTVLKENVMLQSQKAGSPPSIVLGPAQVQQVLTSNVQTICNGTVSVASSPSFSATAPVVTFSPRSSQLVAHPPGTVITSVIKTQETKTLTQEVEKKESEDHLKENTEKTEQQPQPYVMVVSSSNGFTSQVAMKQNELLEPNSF
# Method in brief: as §1
# [6] = molecular target: T5, EHF (Homo sapiens, UniProt Q9NZC4 1-300); conditions: protein: recombinant; tags: N-terminal GST; dsDNA, one strand shown
# T5 sequence: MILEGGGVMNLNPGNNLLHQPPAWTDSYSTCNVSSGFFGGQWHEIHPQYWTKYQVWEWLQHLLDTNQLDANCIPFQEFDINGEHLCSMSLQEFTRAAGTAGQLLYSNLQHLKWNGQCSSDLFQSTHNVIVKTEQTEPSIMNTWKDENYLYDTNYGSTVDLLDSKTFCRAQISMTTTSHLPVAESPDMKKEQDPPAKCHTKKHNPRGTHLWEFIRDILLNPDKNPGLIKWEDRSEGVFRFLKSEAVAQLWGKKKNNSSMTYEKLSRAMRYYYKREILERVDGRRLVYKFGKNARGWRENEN
# Method in brief: as §1
# [7] = molecular target: SPI1 (Homo sapiens, UniProt P17947 1-270); conditions: protein: recombinant; tags: N-terminal GST; dsDNA, one strand shown
# Method in brief: as §1
# [8] = molecular target: SPIB (Homo sapiens, UniProt Q01892 1-262); conditions: protein: recombinant; tags: N-terminal GST; dsDNA, one strand shown
# Chain of SPIB (Q01892 whole entry): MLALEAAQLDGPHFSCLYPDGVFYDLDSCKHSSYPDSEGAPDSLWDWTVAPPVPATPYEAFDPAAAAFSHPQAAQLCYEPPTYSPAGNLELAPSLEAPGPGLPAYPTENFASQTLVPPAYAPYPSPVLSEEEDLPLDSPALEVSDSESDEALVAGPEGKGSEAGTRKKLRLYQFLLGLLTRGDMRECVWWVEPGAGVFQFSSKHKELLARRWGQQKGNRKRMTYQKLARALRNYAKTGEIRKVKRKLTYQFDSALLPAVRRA
# Method in brief: as §1
# [9] = molecular target: T6, ELK3 (Homo sapiens, UniProt P41970 1-407); conditions: protein: recombinant; tags: N-terminal GST; dsDNA, one strand shown
# T6 sequence: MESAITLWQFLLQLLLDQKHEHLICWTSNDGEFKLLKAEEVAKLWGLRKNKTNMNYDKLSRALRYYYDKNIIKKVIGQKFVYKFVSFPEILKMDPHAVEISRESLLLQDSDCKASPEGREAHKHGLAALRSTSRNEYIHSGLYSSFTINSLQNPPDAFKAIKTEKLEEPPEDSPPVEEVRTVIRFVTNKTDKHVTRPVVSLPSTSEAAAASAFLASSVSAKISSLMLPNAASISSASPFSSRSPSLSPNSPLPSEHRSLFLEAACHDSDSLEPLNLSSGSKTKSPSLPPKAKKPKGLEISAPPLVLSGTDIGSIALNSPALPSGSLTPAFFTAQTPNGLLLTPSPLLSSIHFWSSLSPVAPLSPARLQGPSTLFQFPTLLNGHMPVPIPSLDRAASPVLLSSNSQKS
# Method in brief: as §1
# [10] = molecular target: T7, FEV (Homo sapiens, UniProt Q99581 1-238); conditions: protein: recombinant; tags: N-terminal GST; dsDNA, one strand shown
# T7 sequence: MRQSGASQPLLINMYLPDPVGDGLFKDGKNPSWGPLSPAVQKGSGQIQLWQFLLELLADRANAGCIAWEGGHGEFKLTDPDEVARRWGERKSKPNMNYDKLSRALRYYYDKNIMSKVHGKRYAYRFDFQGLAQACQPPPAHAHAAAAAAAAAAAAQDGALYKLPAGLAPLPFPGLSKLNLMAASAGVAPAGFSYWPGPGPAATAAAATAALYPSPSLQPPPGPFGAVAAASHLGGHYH
# Method in brief: as §1
# [11] = molecular target: ETV5 (Homo sapiens, UniProt P41161 1-510); conditions: protein: recombinant; tags: N-terminal GST; dsDNA, one strand shown
# Chain of ETV5 (P41161 whole entry): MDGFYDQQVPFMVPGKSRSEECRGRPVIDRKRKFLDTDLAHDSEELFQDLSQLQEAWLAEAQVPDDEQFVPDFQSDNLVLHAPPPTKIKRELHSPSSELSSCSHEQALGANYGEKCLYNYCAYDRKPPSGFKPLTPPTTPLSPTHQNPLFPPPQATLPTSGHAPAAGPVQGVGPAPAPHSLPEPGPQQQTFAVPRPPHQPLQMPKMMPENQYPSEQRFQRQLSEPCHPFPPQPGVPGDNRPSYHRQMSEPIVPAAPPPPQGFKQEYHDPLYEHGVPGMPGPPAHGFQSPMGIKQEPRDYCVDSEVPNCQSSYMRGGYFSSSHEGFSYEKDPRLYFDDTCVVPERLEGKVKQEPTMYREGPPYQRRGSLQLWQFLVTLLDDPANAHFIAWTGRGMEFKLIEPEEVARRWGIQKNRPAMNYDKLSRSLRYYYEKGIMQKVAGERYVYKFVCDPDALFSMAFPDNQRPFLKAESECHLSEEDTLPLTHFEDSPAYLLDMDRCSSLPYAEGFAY
# Method in brief: as §1
# [12] = molecular target: HSF1 (Homo sapiens, UniProt Q00613 1-529); conditions: protein: recombinant; tags: N-terminal GST; chain copies: 3; dsDNA, one strand shown
# Chain of HSF1 (Q00613 whole entry): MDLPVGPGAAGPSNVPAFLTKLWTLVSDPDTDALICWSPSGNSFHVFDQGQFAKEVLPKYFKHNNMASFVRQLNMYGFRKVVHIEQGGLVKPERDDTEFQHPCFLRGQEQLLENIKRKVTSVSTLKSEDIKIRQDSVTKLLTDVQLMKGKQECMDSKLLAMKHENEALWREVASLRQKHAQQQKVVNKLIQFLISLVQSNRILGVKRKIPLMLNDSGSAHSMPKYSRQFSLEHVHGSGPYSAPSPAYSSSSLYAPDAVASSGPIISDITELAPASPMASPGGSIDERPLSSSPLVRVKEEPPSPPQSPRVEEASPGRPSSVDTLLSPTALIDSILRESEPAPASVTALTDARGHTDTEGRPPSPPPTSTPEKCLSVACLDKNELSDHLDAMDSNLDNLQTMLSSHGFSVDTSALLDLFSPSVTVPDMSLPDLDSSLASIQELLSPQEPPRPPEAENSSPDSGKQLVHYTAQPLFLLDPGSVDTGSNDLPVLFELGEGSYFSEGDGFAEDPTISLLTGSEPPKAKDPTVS
# Method in brief: as §1
# [13] = molecular target: T8, SPIC (Homo sapiens, UniProt Q8N5J4 1-248); conditions: protein: recombinant; tags: N-terminal GST; dsDNA, one strand shown
# T8 sequence: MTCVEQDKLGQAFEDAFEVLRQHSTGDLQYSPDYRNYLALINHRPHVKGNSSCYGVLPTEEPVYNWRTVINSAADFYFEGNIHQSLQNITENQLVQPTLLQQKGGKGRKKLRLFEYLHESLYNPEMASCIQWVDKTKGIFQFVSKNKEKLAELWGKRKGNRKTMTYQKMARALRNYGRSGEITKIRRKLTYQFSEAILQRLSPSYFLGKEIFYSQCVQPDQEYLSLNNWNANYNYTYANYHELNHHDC
# Method in brief: as §1
# [14] = molecular target: ELF4 (Homo sapiens, UniProt Q99607 1-663); conditions: protein: recombinant; tags: N-terminal GST; dsDNA, one strand shown
# Chain of ELF4 (Q99607 whole entry): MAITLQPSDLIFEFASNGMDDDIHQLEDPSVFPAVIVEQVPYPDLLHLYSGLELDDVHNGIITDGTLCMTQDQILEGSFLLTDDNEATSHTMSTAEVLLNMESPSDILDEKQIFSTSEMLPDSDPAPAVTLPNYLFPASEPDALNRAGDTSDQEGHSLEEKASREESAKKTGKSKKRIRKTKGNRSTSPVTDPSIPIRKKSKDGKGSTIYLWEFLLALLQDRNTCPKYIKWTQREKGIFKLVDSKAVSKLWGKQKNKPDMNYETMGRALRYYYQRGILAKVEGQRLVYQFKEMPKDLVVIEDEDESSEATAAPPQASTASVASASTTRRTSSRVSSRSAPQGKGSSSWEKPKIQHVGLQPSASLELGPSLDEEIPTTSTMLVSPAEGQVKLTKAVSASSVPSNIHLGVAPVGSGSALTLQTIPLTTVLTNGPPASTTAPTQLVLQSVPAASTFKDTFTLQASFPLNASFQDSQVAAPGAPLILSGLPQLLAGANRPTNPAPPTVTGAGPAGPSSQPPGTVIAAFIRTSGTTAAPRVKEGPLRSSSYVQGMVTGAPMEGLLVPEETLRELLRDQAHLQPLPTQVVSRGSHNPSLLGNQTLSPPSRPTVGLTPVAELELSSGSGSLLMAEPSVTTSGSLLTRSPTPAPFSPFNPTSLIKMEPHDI
# Method in brief: as §1
# [15] = molecular target: T9, ELK4 (Homo sapiens, UniProt P28324-2 1-405); conditions: protein: recombinant; tags: N-terminal GST; dsDNA, one strand shown
# T9 sequence: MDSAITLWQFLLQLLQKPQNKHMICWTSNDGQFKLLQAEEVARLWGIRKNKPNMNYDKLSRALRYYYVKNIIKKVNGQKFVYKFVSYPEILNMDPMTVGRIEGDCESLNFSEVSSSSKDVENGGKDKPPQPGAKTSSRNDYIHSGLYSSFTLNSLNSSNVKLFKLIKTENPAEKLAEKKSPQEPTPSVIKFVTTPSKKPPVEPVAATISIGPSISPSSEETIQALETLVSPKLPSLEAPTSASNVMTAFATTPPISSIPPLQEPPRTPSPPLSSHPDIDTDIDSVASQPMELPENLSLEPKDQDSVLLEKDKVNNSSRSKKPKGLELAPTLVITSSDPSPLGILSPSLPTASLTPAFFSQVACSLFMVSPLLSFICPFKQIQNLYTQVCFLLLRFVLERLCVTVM
# Method in brief: as §1
# [16] = molecular target: T10, ETV2 (Homo sapiens, UniProt O00321 1-342); conditions: protein: recombinant; tags: N-terminal GST; dsDNA, one strand shown
# T10 sequence: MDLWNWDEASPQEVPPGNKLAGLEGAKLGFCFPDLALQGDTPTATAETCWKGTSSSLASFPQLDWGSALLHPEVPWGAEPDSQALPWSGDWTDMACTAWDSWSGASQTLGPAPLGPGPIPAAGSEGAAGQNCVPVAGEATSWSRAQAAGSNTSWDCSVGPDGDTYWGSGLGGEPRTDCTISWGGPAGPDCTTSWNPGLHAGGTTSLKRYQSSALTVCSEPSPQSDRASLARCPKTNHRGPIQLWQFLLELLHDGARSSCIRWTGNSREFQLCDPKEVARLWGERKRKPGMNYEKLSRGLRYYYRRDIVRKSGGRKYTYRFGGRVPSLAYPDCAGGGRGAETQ
# Method in brief: as §1
# [17] = molecular target: T11, ELF3 (Homo sapiens, UniProt P78545 1-371); conditions: protein: recombinant; tags: N-terminal GST; dsDNA, one strand shown
# T11 sequence: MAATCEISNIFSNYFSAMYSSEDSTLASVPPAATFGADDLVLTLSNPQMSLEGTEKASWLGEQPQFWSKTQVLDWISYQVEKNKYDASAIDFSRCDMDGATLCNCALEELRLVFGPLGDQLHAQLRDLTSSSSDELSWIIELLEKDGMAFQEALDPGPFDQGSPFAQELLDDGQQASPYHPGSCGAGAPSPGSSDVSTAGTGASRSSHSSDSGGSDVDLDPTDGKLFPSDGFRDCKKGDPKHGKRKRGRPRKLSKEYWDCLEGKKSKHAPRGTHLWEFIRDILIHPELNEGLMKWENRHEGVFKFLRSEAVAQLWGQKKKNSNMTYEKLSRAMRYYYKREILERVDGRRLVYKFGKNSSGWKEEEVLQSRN
# Method in brief: as §1
# [18] = molecular target: CRX (Homo sapiens, UniProt O43186 1-299); conditions: protein: recombinant; tags: N-terminal GST; dsDNA, one strand shown
# Chain of CRX (O43186 whole entry): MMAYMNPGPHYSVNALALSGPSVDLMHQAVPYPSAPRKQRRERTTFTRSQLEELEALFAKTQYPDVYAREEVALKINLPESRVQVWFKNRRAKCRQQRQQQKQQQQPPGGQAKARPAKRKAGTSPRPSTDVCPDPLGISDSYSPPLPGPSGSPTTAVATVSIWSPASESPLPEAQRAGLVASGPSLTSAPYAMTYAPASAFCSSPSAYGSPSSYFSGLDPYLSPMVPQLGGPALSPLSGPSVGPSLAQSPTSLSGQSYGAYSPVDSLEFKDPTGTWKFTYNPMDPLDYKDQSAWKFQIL
# Method in brief: as §1
# [19] = molecular target: ETV1 (Homo sapiens, UniProt P50549 1-477); conditions: protein: recombinant; tags: N-terminal GST; dsDNA, one strand shown
# Chain of ETV1 (P50549 whole entry): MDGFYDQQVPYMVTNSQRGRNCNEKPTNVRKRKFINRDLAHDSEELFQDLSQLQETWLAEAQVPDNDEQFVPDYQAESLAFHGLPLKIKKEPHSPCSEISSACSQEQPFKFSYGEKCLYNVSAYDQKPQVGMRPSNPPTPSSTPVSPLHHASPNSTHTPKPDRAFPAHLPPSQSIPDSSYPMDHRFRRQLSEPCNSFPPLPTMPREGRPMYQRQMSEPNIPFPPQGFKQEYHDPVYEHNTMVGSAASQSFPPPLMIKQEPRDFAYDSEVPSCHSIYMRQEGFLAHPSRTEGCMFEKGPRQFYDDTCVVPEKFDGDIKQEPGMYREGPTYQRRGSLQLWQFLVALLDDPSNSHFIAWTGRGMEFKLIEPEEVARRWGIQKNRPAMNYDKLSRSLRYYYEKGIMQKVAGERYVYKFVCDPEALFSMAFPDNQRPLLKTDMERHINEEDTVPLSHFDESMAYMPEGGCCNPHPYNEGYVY
# Method in brief: as §1
sequence,measurement,setting,value
GCTCAA,binding signal,[1],"1.05 fold enrichment (6-mer frequency, TF over GST control)"
same,binding signal,[2],"1.1 fold enrichment (6-mer frequency, TF over GST control)"
same,binding signal,[3],"1.05 fold enrichment (6-mer frequency, TF over GST control)"
same,binding signal,[4],"1.15 fold enrichment (6-mer frequency, TF over GST control)"
same,binding signal,[5],"1.09 fold enrichment (6-mer frequency, TF over GST control)"
same,binding signal,[6],"1.13 fold enrichment (6-mer frequency, TF over GST control)"
same,binding signal,[7],"1.09 fold enrichment (6-mer frequency, TF over GST control)"
same,binding signal,[8],"1.1 fold enrichment (6-mer frequency, TF over GST control)"
same,binding signal,[9],"1.01 fold enrichment (6-mer frequency, TF over GST control)"
same,binding signal,[10],"1.07 fold enrichment (6-mer frequency, TF over GST control)"
same,binding signal,[11],"1.12 fold enrichment (6-mer frequency, TF over GST control)"
same,binding signal,[12],"1.16 fold enrichment (6-mer frequency, TF over GST control)"
same,binding signal,[13],"1.19 fold enrichment (6-mer frequency, TF over GST control)"
same,binding signal,[14],"1.16 fold enrichment (6-mer frequency, TF over GST control)"
same,binding signal,[15],"1.03 fold enrichment (6-mer frequency, TF over GST control)"
same,binding signal,[16],"1.1 fold enrichment (6-mer frequency, TF over GST control)"
same,binding signal,[17],"1.11 fold enrichment (6-mer frequency, TF over GST control)"
same,binding signal,[18],"1.31 fold enrichment (6-mer frequency, TF over GST control)"
same,binding signal,[19],"1.1 fold enrichment (6-mer frequency, TF over GST control)"
